Screens deposited in PubChem BioAssay by The Scripps Research Institute Molecular Screening Center.
This is a sample that favours compounds with a hit; in the whole collection about 3% have one here.
PAFAH2 FP inh = PAFAH2 (human) inhibition | Q99487 | recombinant PAFAH2, FP-rhodamine activity probe, fluorescence polarization | inhibition, % at 3.39 µM | actives 0.99% (n = 340,000);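 active means inhibition above the mean over all tested compounds plus 3 SD, cut at about 30% in these data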;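 further: inhibitors block probe labeling of enzyme so polarization drops; 0% = enzyme with DMSO and 100% = wells lacking PAFAH2 protein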
PAFAH1B2 inh = inhibitors of human PAFAH1B2; recombinant PAFAH1B2, FP-rhodamine activity probe, fluorescence polarization; inhibition, % at 3.39 µM; actives 1.2% (n = 340,000);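 active means inhibition above the mean of all tested compounds plus 3 SD, cut at about 24% in these data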;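 further: 0% = enzyme with DMSO and 100% = wells lacking PAFAH1B2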
pPAFAH inh = inhibitors of human plasma PAF acetylhydrolase (pPAFAH). Q13093. actives 1.5% (n = 330,000). recombinant pPAFAH, FP-rhodamine probe fluorescence polarization. inhibition, % at 3.39 µM;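 active means inhibition above the mean inhibition across the screen plus 3 SD, cut at about 25% in these data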;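 further: inhibitors block binding of the rhodamine activity-based probe so polarization drops; 0% = enzyme with DMSO and 100% = wells lacking pPAFAH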
Target sequence (Q13093 whole entry, looked up): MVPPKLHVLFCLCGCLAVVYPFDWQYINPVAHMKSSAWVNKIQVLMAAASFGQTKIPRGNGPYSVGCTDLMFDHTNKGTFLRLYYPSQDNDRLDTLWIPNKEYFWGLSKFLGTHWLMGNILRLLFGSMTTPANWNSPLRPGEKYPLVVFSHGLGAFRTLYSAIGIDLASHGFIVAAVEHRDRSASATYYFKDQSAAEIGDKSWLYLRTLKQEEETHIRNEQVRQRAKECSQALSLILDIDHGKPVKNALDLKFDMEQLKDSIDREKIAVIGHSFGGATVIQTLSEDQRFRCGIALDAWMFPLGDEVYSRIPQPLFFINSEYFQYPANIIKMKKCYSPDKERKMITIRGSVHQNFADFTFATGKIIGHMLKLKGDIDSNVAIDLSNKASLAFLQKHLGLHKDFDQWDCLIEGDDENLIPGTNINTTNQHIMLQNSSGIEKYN
CTSL1 counter = counter-screen for PFM18AAP inhibitors: inhibitors of F. hepatica cathepsin L1; recombinant F. hepatica cathepsin L1, Z-Leu-Arg-MCA fluorescence; inhibition, % at 5.96 µM; actives 0.49% (n = 300,000);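 active means inhibition above the mean of all tested compounds plus 3 SD, set per screening campaign, cut at about 17% in these data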;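 further: 0% = plate median of test compound wells and 100% = 1 µM Z-Phe-Ala-diazomethylketone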
PAFAH1B3 inh = blocks human PAF acetylhydrolase 1B catalytic subunit 3. AID 492972. actives 0.28% (n = 340,000). inhibition, % at 3.39 µM. recombinant PAFAH1B3, FP-rhodamine probe, fluorescence polarization. Q15102;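 active means inhibition above the screen-wide average of all tested compounds plus 3 SD, cut at about 25% in these data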;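 further: 0% = enzyme with DMSO only and 100% = wells lacking PAFAH1B3 protein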
PP5 inh = blocks human protein phosphatase 5 activity. P53041. inhibition, % at 6.7 µM. purified PP5c, OMFP substrate fluorescence. actives 0.18% (n = 320,000). AID 1987;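 active means inhibition above the campaign's mean inhibition across all tested compounds plus 3 SD, cut at about 9.5% in these data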;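 further: 0% = DMSO only and 100% = 100 µM cantharidin control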
PP5 inh confirm = confirmation of human PP5 phosphatase inhibitors | inhibition, % at 6.7 µM | shares compounds with PP5 inh | Purified PP5, fluorogenic phosphatase substrate, fluorescence | actives 22% (n = 460); in the data active means inhibition above about 9.5%
PP1 inh counter = counter-screen for PP5 inhibitors: human PP1 phosphatase inhibition | actives 4% (n = 460) | PP1 enzyme, fluorescent phosphatase substrate | AID 2355 | shares compounds with PP5 inh | inhibition, % at 6.7 µM; in the data active means inhibition above about 16%
pPAFAH confirm = pPAFAH (human) inhibition, confirmed; recombinant pPAFAH, FP-Rh probe fluorescence polarization; inhibition, % at 3.39 µM; AID 463230; shares compounds with pPAFAH inh; actives 72% (n = 2,300);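 active means mean inhibition of the triplicate above the hit cutoff set for the earlier primary screen, cut at about 25% in these data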;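 further: 0% = enzyme with DMSO and 100% = wells lacking pPAFAH enzyme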
PAFAH1B3 confirm = confirmation of human PAFAH1B3 inhibitors. shares compounds with PAFAH1B3 inh. recombinant PAFAH1B3, FP-Rh activity-based probe, fluorescence polarization. inhibition, % at 3.39 µM. actives 30% (n = 390);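 active means average inhibition over triplicate runs above the hit cutoff set in the earlier primary screen, cut at about 25% in these data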;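 further: 0% = enzyme with DMSO and 100% = wells lacking PAFAH1B3 protein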
* hit, by the source's call; · = not tested or not shown.

SMILES | PAFAH2 FP inh | PAFAH1B2 inh | pPAFAH inh | CTSL1 counter | PAFAH1B3 inh | PP5 inh | PP5 inh confirm | PP1 inh counter | others
COc1ccc(N2C(=O)/C(=C/c3cc(C)n(-c4ccc(C)cn4)c3C)C(=O)NC2=S)c(OC)c1 | -1.5 | -1.4 | 11.8 | -3.3 | -3.2 | 4.0 | · | ·
COc1ccc(NC(=O)c2cn(CCC#N)nc2-c2cccc([N+](=O)[O-])c2)cc1 | 5.3 | 7.8 | 3.2 | -0.7 | -0.7 | 0.0 | · | ·
N#CC(Br)Br | -1.5 | -0.4 | -2.2 | · | 5.3 | 2.2 | · | ·
Cc1ccccc1-n1c(O)c(/C=N/Nc2nc3c(c(=O)n(C)c(=O)n3C)n2C)c(=O)[nH]c1=S | 6.8 | 1.4 | 8.6 | -2.4 | 3.3 | 6.9 | · | ·
COC(=O)C1=C(c2ccc(F)cc2OCc2ccccc2)C[C@@H]2CC[C@H]1N2C(=O)NC1Cc2ccccc2C1 | 0.3 | -3.5 | -0.4 | · | -13.7 | 0.0 | · | ·
NNCc1ccccc1 | 10.4 | -4.8 | · | · | 10.6 | · | · | ·
CN1/C(=C\C=C2C(=O)NC(=O)NC2=O)C(C)(C)c2ccccc21 | 4.8 | -2.2 | -1.8 | 20.1* | 4.7 | 2.4 | · | ·
COC1/C=C/C=C(\C)Cc2cc(O)c(Cl)c(c2)N(C)C(=O)CC(OC(=O)C(C)C)C2(C)OC2C(C)C2CC1(O)NC(=O)O2 (centres undefined) | 4.1 | -1.6 | · | · | 4.6 | · | · | ·
COCCNC(=O)c1c(N)n(CCC(C)C)c2nc3ccccc3nc12 | 4.3 | 4.5 | 13.4 | -1.8 | 13.9 | 10.5* | 22.9* | 3.2
CN1CC[C@@]2(C)c3cc(O)ccc3N(C)C2O1 (some centres undefined) | 2.1 | 7.0 | 1.9 | -0.3 | 11.6 | 13.7* | 25.7* | 5.1
COCCCNC(=O)c1c(N)n(Cc2ccco2)c2nc3ccccc3nc12 | · | · | 11.7 | 10.1 | · | -0.3 | · | ·
CCCCCCC(C)(C)c1ccc([C@@H]2C[C@H](O)CC[C@H]2CCCO)c(O)c1 | 4.2 | 4.8 | 3.2 | 0.5 | 11.5 | 10.4* | 3.6 | 4.5
CC(C)OCCCNC(=O)c1c(N)n(Cc2cccs2)c2nc3ccccc3nc12 | -9.1 | -1.4 | 14.2 | 6.2 | -2.7 | 11.7* | 14.7* | 9.3
COC(=O)C1=C(c2ccc(OC(F)(F)F)cc2)C[C@@H]2CC[C@H]1N2C(=O)NCCOc1ccccc1Cl | 4.2 | 6.1 | -2.2 | · | 13.1 | 11.1* | 6.3 | 4.2
CCC(C)/C=C(C)/C=C/C1=CC2=C(Cl)C(=O)C(C)(OC(C)=O)C(=O)C2=CO1 (centres undefined) | 22.3 | 20.6 | 32.2* | 20.6* | 17.1 | 12.2* | 7.4 | 6.2
Cc1ccc(-c2cc(-c3ccccc3)cc(-c3ccccc3)[n+]2-c2ccc(C(=O)O)cc2)cc1 | 10.2 | 8.6 | 38.5* | 3.6 | 5.7 | 1.7 | · | · | pPAFAH confirm=-0.2
CCCCNC(=O)c1c(N)n(CCCOC)c2nc3ccccc3nc12 | 5.0 | 7.7 | 12.7 | 0.6 | 13.5 | 4.9 | · | ·
CC(C)CCn1c(N)c(C(=O)NCc2cccs2)c2nc3ccccc3nc21 | 0.5 | 2.5 | 1.3 | 3.8 | 2.3 | -0.1 | · | ·
COc1ccc(Cn2c(N)c(C(=O)NCc3ccco3)c3nc4ccccc4nc32)cc1OC | -14.4 | -5.5 | 7.3 | 4.2 | 7.1 | 11.7* | 44.3* | 10.0
Cn1cccc1/C=C1\C(=O)NC(=O)N(Cc2ccco2)C1=O | 24.2 | 6.5 | · | · | 2.9 | · | · | ·
CCOC(=O)c1c(NS(=O)(=O)c2ccccc2)n(CCCOC)c2nc3ccccc3nc12 | -1.7 | 14.2 | 9.2 | 8.2 | 27.5* | 10.7* | 9.9* | -0.5 | PAFAH1B3 confirm=10.2
COc1ccc(NC2Oc3cc4c(cc3C(c3cc(OC)c(OC)c(OC)c3)C2C)OCO4)cc1 (centres undefined) | -7.1 | 2.0 | · | · | 9.3 | · | · | ·
CC(C)CNC(=O)c1c(N)n(Cc2ccc3c(c2)OCO3)c2nc3ccccc3nc12 | 13.0 | 9.1 | 5.8 | 6.4 | 12.0 | 12.4* | 21.4* | 2.8
